# Measurements taken from PubChem BioAssay.
# Molecular target: Epidermal growth factor receptor (Homo sapiens) (UniProt P00533)
# Experiment: EGFR binders on small-molecule microarrays, primary screen, biochemical, small-molecule microarray, 635 nm fluorescence (AID 1104);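 note: score merges 667 nm emission intensity with spot signal to noise over triplicate slides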
# Details: EGFR binding, higher = more signal
# Chain of Epidermal growth factor receptor (Homo sapiens) (P00533 whole entry, looked up): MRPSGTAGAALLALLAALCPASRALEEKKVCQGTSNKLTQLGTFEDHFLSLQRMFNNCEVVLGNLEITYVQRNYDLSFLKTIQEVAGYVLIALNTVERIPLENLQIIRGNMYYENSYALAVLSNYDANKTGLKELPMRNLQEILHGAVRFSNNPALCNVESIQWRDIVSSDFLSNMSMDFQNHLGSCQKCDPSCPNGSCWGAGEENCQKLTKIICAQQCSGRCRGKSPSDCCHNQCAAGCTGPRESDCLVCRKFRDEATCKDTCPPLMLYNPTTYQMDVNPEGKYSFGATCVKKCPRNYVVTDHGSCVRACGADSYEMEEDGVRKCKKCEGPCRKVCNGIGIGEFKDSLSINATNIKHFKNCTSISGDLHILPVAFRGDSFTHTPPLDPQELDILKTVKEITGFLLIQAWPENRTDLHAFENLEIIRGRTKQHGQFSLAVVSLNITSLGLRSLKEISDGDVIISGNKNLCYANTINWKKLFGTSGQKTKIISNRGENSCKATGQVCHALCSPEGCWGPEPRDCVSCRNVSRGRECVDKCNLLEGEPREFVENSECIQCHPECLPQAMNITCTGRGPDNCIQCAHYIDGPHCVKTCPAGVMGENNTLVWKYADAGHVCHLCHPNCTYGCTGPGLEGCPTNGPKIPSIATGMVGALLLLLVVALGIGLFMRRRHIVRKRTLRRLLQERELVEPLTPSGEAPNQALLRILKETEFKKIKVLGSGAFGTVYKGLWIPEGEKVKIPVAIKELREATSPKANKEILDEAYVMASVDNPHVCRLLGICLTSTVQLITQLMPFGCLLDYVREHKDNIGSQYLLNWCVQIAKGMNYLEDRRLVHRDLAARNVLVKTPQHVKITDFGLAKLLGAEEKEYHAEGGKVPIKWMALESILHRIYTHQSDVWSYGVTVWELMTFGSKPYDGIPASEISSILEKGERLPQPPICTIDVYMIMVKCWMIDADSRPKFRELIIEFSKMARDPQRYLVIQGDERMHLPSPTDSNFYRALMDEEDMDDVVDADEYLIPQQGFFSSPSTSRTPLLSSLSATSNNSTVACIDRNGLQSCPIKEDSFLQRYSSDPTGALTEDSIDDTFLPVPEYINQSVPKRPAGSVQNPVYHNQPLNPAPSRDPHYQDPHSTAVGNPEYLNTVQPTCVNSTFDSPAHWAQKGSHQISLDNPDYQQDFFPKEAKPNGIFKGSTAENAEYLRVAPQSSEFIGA
row,Compound,composite z-score
1,COc1ccc([Si](C)(C)[C@@H]2[C@@H](CC(=O)N3Cc4ccccc4C[C@H]3CO)O[C@]3(C(=O)N(C)c4ccccc43)[C@H]2C)cc1,1.05
2,O=C(N1CCCCC1)[C@@]1(CCS(=O)(=O)c2ccccc2)COC(c2ccc(OCCCO)cc2)=N1,-0.075
3,O=C1NC(=O)C2C1C=CC(C(O)CCc1ccccc1)N2Nc1ccc(Cl)cc1Cl (stereo not given),-0.973
4,C=CCC(OC(C)=O)[C@@H]1[C@@H](N(Cc2cc3ccccc3o2)C(=O)c2ccc(-c3ccccc3)cc2)c2cc(OCCCO)ccc2N1C(=O)c1ccc2ccccc2c1 (stereo not given in full),-0.0546
5,CCOC(=O)C[C@H]1[C@H](OC(=O)Cc2ccc3c(c2)OCO3)[C@@H](NC(=O)Cc2ccc(OC)cc2)c2cc(OCCCO)ccc2N1C(=O)c1ccc2ccccc2n1,0.516
6,COC(=O)c1c2oc(c1C(=O)OC)C(=O)N(Cc1ccccc1)Cc1cn(nn1)C[C@H](Cc1ccccc1)NC(=O)N[C@H](CO)CC2,0.0933
7,NC(N)=NCCCn1cc(CNC(=O)[C@@H](N)Cc2ccccc2)nn1,-0.38
8,NC(=O)N1C(=O)C2C(C1=O)C1C=C(CCCO)C2C(c2cccs2)N1Cc1cccc(OC(F)(F)F)c1 (stereo not given),0.121
9,CCOC(=O)C[C@H]1[C@H](OC(=O)c2cc3ccccc3oc2=O)[C@@H](NC(=O)Cc2ccc(OC)cc2)c2cc(OCCCO)ccc2N1C(=O)c1ccc2ccccc2n1,0.409
10,COCCOC(=O)N1C(=O)[C@@]2(c3cc(C#CC4=CCCCC4)ccc31)[C@H](c1ccc(OCCO)cc1)N1[C@H](c3ccccc3)[C@H](c3ccccc3)OC(=O)[C@H]1[C@@H]2C(=O)NC[C@H](O)c1ccccc1,0.933
11,COC(=O)c1nc2oc1CC[C@@H](CO)NC(=O)N(C)Cc1cnnn1C[C@H](Cc1ccccc1)NC2=O,-0.913
12,CN1C(=O)C2C=CC(C(O)COCc3ccccc3)N(N(c3ccccc3)c3ccccc3)C2C1=O (stereo not given),0.238
13,COc1cc2c(cc1O)C(C)N(Cc1ccc([N+](=O)[O-])o1)CC2 (stereo not given),-0.459
14,C=CCOC(=O)[C@H]1[C@@H]2C(=O)O[C@@H](c3ccccc3)[C@@H](c3ccccc3)N2[C@@H](c2ccc(OCCOC(=O)[C@@H]3C[C@@H]4C(=O)N[C@@H](CCCCN(C)C)C(=O)N4[C@@H]3c3ccc(O)cc3)cc2)[C@]12C(=O)Nc1ccccc12,0.961
15,CCOC(=O)C1=C[C@@H](c2ccccc2)N(S(=O)(=O)c2ccc(C)cc2)[C@H]1c1ccccc1Cl,0.683
16,C[N+](C)(C)CCCCCCNC(=O)[C@H]1C[C@H]2C(=O)NCC(=O)N2[C@H]1c1ccc(O)cc1,0.056
17,COc1cc(CO)cc(I)c1O[C@H]1C=C(C(=O)NCCO)C[C@@H](NCc2ccc(F)cc2)[C@@H]1O,-0.0831
18,COC1OC[C@]2(C)[C@H]3C4=C(CN2C(=O)OC(C)(C)C)[C@H](C)C(CO)C(CO)C4CC[C@@H]13 (stereo not given in full),0.0188

row,Compound,composite z-score
1,O=C1O[C@H](c2ccccc2)[C@H](c2ccccc2)N2[C@H]1[C@@H](C(=O)Nc1nc3ccccc3s1)[C@]1(C(=O)Nc3ccc(C#CCCO)cc31)[C@H]2c1ccc(O)cc1,0.591
2,C=CCC(OC(C)=O)[C@@H]1[C@@H](N(Cc2cc3ccccc3o2)C(=O)Cc2ccc(F)cc2)c2cc(OCCCO)ccc2N1C(=O)c1ccc2ccccc2c1 (stereo not given in full),0.0137
3,OCCCC1=CC(c2ccc(CN3CCCC3)cc2)N(Cc2sc3ccccc3c2Cl)CC1 (stereo not given),0.62
4,O=C1O[C@H](c2ccccc2)[C@H](c2ccccc2)N2[C@H]1[C@@H](C(=O)N1CCN(c3ncccn3)CC1)[C@]1(C(=O)Nc3ccc(C#CC4(O)CCCCCC4)cc31)[C@H]2c1ccc(OCCO)cc1,1.38
5,O=C1C2C=CC(C(O)c3ccc(Br)cc3)N(Nc3ccccc3F)C2C(=O)N1c1ccccc1 (stereo not given),-0.309
6,COCCOC(=O)N1C(=O)[C@@]2(c3cc(C#CCC(C(=O)OC)C(=O)OC)ccc31)[C@H](C(=O)N1CCc3cc(OC)c(OC)cc3C1)[C@H]1C(=O)O[C@H](c3ccccc3)[C@H](c3ccccc3)N1[C@@H]2c1ccc(OCCO)cc1,0.936
7,CC(CO)N1C(=O)[C@@H]2[C@H]3C(=O)OCC=C[C@H]3OC23C=CCN(CCN2CCOCC2)C(=O)[C@@H]13 (stereo not given in full),-0.101
8,C=C(COC)C(=O)CC[C@@H](OC(=O)c1cccnc1)c1ccc(OCCO)cc1,0.338
9,COC(=O)[C@@]1(Cc2ccc(OC)cc2)[C@H]2c3cc(C(=O)N4CCCC4)n(Cc4cccc5ccccc45)c3C[C@H]2CN1C(=O)c1ccccc1,-0.282
10,CC(C)(C)OC(=O)CC[C@@]1(C(=O)NCc2ccccc2)N=C(c2ccc(OCCCO)cc2)O[C@@H]1c1ccccc1N=[N+]=[N-],0.373
11,C=CC[C@@]1(C(=O)N2CCOCC2)N=C(c2ccc(OCCCO)cc2)O[C@@H]1c1ccccc1CN=[N+]=[N-],0.749
12,COC(=O)[C@@]1(Cc2ccc(F)cc2)[C@H]2c3cc(C(=O)N4CCCC4)n(CCc4ccc(O)c(O)c4)c3C[C@H]2CN1C(=O)c1ccccc1,-0.0942
13,CCOC(=O)C[C@H]1[C@H](OC(=O)c2cc3ccccc3oc2=O)[C@@H](NC(=O)c2ccc(-c3ccccc3)cc2)c2cc(OCCCO)ccc2N1C(=O)c1ccc2ccccc2n1,0.622
14,COc1ccc([Si](C)(C)[C@H]2[C@H](CCn3cc([C@H](O)c4ccccc4)nn3)O[C@@]3(C(=O)N(Cc4ccc(N5C(=O)c6cccc7cccc5c67)cc4)c4ccccc43)[C@@H]2C)cc1,-0.775
15,C[C@@H]1NC(=O)[C@@]23C(=O)N[C@@H](Cc4ccccc4)C2[C@H](C)[C@@]2(C)O[C@H]2C3/C=C/C/C=C\CNC(=O)[C@@H]2CCCN2C1=O (stereo not given in full),-0.0154
16,COC(=O)[C@@]1(Cc2ccccc2)[C@H]2c3cc(C(=O)N(C)C)n(Cc4c(CO)[nH]cc(C)c4=O)c3C[C@H]2CN1C(=O)c1ccccc1,-0.0555
17,COC(=O)CCCCCCC(=O)Nc1ccc(NC(=O)CCCC[P+](c2ccccc2)(c2ccccc2)c2ccccc2)cc1,0.758
